{"source": "the supplement of paper PMC10849652", "note": "About 8,800 targets were measured; listed, in parts, are those with a hit and a random draw of the rest. About 0.5% of all pairs of compound and target were hits. A number with no mark means an inactive call.", "data": [{"compound": "c1ccc([C@@H]2C[C@H]2NC2CCNCC2)cc1", "assay": "log2 fold change, soluble protein after heating vs DMSO (PISA); higher = thermal stabilisation; K562 lysate, 10 uM; active = over 0.2 and 3.5 SD of the protein, either way, in both replicates (recomputed)", "summary_of_the_method": "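To prepare the extract, K562 pellets were dounce-homogenised in PBS pH 7.4 with 1 mM MgCl2, giving crude material at 1 mg/mL protein. This was treated with 10 μM compound for 30 min, then heated in aliquots for 3 min over 48°C-58°C before pooling and addition of NP-40 to 0.5% at 4°C. Centrifugation at 21,000xg for 90 min left soluble protein in the supernatant, which TMTpro 16plex LC-MS/MS quantified with equalised channel sums. Results are log-two fold changes in thermal stability compared with solvent controls, from duplicates.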", "values": [{"target": "LEPROT (UniProt O15243)", "sequence (O15243 whole entry, looked up)": "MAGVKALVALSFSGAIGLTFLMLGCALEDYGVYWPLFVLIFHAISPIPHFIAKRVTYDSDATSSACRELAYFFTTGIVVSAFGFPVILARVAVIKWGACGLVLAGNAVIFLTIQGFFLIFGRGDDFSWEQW", "log2 fold change": -0.161}, {"target": "MPDZ (UniProt O75970)", "log2 fold change": -0.09}, {"target": "LRIF1 (UniProt Q5T3J3)", "log2 fold change": -0.071}, {"target": "LY6E (UniProt Q16553)", "sequence (Q16553 whole entry, looked up)": "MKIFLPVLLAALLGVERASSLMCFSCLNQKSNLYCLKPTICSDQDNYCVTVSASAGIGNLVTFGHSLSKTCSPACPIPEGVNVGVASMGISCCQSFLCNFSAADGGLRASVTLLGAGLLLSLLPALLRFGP", "log2 fold change": -0.815}, {"target": "MED25 isoform 3 (UniProt Q71SY5)", "log2 fold change": 0.052}, {"target": "MME (UniProt P08473)", "sequence (P08473 whole entry, looked up)": "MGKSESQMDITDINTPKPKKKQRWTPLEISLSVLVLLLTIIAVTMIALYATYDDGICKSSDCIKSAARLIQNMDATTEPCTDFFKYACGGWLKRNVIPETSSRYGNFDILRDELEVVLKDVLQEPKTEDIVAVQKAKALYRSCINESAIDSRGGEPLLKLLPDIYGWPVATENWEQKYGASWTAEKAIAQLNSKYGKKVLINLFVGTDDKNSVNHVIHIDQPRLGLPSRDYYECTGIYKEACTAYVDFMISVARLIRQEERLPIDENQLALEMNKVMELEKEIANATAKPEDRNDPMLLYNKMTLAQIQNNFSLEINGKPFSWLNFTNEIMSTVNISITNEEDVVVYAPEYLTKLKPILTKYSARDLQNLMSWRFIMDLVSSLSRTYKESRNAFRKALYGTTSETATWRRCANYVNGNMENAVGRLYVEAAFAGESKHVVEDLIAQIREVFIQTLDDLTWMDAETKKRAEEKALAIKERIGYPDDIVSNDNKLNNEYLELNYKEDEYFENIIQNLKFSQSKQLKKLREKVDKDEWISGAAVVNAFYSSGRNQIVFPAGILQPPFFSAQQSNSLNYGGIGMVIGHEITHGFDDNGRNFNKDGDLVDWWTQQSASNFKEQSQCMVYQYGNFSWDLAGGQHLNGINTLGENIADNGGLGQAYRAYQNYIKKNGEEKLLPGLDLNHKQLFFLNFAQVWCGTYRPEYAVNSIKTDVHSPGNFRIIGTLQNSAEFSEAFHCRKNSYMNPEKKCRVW", "log2 fold change": -0.001}, {"target": "LRRC9 (UniProt Q6ZRR7)", "sequence (Q6ZRR7 whole entry, looked up)": "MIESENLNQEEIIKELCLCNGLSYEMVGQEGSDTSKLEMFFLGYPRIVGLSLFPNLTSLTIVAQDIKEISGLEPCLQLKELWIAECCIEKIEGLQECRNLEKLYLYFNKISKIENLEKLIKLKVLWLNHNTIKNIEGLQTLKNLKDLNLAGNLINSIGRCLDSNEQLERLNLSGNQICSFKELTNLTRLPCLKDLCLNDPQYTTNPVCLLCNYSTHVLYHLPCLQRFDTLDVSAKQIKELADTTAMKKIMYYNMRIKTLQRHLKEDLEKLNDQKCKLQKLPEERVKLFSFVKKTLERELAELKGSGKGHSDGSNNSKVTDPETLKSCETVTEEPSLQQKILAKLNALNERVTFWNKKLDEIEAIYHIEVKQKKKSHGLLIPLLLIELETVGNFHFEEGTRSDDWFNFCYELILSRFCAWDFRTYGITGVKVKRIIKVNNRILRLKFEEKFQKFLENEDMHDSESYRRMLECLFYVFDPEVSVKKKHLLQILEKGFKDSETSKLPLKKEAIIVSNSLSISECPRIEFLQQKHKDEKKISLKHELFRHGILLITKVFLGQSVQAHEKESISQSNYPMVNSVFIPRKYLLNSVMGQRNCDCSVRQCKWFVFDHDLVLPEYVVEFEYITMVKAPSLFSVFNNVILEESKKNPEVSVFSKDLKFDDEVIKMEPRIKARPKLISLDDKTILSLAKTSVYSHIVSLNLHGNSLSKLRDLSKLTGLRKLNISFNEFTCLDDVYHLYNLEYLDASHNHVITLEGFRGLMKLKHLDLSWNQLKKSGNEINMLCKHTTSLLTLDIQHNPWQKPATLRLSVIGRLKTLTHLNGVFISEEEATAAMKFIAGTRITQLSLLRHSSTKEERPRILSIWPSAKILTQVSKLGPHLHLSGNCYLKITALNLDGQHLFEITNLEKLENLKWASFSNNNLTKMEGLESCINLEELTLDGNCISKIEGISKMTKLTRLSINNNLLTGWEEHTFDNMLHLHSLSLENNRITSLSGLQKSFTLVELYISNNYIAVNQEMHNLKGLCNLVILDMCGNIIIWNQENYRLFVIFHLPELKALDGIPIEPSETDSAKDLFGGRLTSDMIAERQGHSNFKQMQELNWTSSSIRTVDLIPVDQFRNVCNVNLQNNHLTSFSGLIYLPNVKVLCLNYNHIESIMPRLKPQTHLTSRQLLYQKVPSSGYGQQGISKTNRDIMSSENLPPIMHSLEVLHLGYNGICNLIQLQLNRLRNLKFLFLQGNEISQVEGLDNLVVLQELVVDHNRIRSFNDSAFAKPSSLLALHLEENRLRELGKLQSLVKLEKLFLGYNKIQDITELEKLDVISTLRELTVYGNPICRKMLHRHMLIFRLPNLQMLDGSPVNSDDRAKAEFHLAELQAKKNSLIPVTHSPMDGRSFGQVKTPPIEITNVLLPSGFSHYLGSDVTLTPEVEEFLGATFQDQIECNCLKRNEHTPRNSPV", "log2 fold change": 0.209}, {"target": "MDM2 isoform 11 (UniProt Q00987)", "log2 fold change": -0.158}, {"target": "MRPL22 (UniProt Q9NWU5)", "log2 fold change": 0.019}, {"target": "MRC2 (UniProt Q9UBG0)", "log2 fold change": -0.084}, {"target": "MDM1 (UniProt Q8TC05)", "sequence (Q8TC05 whole entry, looked up)": "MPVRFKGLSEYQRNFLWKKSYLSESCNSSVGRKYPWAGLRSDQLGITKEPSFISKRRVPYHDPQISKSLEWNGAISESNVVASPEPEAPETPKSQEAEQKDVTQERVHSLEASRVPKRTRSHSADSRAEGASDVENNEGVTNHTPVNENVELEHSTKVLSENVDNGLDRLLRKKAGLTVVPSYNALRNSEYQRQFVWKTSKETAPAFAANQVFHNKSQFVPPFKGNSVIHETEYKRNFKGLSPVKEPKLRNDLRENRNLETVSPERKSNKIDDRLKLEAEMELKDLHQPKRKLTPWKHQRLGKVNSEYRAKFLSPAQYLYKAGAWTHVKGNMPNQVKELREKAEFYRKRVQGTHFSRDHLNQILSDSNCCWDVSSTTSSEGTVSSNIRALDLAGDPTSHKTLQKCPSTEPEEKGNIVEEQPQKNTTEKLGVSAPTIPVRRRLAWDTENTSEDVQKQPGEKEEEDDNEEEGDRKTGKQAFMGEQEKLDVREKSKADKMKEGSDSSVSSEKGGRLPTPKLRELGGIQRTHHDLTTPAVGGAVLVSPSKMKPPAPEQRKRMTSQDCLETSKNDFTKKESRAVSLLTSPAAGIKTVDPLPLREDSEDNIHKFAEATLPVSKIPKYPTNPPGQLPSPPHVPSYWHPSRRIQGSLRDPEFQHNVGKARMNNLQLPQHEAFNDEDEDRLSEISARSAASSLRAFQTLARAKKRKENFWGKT", "log2 fold change": "-0.866 (active)"}, {"target": "KIF3C (UniProt O14782)", "log2 fold change": 0.022}, {"target": "MRPL27 (UniProt Q9P0M9)", "log2 fold change": 0.208}, {"target": "LGALS3BP (UniProt Q08380)", "log2 fold change": -0.071}, {"target": "MEGF8 (UniProt Q7Z7M0)", "log2 fold change": 0.1}, {"target": "MPP1 (UniProt Q00013)", "log2 fold change": 0.044}, {"target": "MAN2B2 (UniProt Q9Y2E5)", "log2 fold change": 0.255}, {"target": "LYN isoform 2 (UniProt P07948)", "log2 fold change": 0.102}, {"target": "LSM11 (UniProt P83369)", "sequence (P83369 whole entry, looked up)": "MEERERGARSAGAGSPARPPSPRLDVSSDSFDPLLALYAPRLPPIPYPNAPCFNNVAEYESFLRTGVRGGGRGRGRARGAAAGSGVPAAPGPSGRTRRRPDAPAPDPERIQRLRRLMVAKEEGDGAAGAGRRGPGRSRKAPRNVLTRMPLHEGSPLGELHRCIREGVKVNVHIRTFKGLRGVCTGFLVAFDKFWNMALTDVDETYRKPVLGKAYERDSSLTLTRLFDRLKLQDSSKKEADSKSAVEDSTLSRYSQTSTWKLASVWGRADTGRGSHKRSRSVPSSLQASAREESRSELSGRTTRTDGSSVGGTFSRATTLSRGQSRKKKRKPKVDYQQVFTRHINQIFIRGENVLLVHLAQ", "log2 fold change": -0.089}, {"target": "MAPK7 (UniProt Q13164)", "log2 fold change": 0.042}, {"target": "MCUB (UniProt Q9NWR8)", "sequence (Q9NWR8 whole entry, looked up)": "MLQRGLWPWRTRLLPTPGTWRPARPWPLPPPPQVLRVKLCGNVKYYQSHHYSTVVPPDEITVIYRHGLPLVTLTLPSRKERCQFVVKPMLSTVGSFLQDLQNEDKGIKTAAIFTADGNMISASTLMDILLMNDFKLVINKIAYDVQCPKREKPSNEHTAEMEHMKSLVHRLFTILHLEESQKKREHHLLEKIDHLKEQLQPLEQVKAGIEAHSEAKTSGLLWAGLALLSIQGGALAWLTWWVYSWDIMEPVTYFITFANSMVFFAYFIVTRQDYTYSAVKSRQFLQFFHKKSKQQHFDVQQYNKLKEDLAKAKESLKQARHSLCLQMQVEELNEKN", "log2 fold change": 0.205}, {"target": "METTL21A (UniProt Q8WXB1)", "sequence (Q8WXB1 whole entry, looked up)": "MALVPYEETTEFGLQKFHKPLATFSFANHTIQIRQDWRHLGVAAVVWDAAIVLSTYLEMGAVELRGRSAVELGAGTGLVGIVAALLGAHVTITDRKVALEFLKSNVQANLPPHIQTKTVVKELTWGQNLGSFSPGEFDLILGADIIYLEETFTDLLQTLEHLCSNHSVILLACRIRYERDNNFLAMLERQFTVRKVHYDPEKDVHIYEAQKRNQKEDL", "log2 fold change": 0}, {"target": "MED28 (UniProt Q9H204)", "log2 fold change": 0.018}, {"target": "KRAS (UniProt P01116)", "sequence (P01116 whole entry, looked up)": "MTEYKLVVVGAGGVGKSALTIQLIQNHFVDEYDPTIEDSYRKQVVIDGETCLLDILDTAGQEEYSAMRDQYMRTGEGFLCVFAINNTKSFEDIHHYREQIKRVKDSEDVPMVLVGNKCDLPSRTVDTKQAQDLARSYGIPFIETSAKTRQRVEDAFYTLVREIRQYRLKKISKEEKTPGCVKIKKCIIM", "log2 fold change": -0.092}, {"target": "KPNA4 (UniProt O00629)", "log2 fold change": -0.169}, {"target": "MCCC1 (UniProt Q96RQ3)", "log2 fold change": 0.059}, {"target": "KIF2A isoform 2 (UniProt O00139)", "sequence (O00139 whole entry, looked up)": "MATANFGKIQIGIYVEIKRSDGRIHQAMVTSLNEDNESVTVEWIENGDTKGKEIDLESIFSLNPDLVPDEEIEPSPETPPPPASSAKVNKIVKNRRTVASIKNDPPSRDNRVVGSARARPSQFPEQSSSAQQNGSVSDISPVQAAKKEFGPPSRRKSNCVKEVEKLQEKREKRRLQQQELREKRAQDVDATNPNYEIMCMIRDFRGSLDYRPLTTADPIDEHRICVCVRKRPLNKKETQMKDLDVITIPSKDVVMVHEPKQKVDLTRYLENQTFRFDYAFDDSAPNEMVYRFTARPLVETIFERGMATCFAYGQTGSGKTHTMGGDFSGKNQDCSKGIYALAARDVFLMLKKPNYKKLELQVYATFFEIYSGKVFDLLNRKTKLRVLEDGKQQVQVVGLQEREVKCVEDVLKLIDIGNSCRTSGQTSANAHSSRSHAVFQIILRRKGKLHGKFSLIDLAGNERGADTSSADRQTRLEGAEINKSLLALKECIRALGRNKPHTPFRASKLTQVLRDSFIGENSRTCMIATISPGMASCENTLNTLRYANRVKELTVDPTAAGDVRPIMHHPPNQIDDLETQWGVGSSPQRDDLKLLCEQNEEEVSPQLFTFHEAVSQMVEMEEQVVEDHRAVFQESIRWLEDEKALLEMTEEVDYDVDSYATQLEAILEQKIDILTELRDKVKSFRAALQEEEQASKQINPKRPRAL", "log2 fold change": 0.326}, {"target": "MRPL30 isoform 2 (UniProt Q8TCC3)", "log2 fold change": 0.476}]}]}
